Reference: PubChem BioAssay (NCATS)
“And” between values parts separate entries of the source, which are not always exact repeats. Identical values can stand only once. Results filed as inconclusive are left out. The source made the active and inactive calls. Calls come from the whole dose curve; as a rule, active = well fitted inhibition curve with a large enough effect; inconclusive = small, poorly fitted or top-dose-only effect; inactive = flat fitted curve, though single readings scatter.

Tests used:
TAB165 = experiment: qHTS profiling for inhibitors of Plasmodium falciparum proliferation (AID 504749);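 note: 0% = DMSO vehicle and full inhibition = artemisinin control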; details: P. falciparum in erythrocytes, SYBR Green DNA, 72 h; series mostly up to 28.7 µM
Procedure, shortened: (§1)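 Fluorescence of SYBR Green-bound parasite DNA, read at 485/535 nm, served as the growth measure. Infected erythrocytes were cultured with compound 72 h; artemisinin (0.29 uM) and DMSO wells defined the normalization range.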

W2 = experiment: as above; details: P. falciparum in erythrocytes, SYBR Green DNA, 72 h; series mostly up to 28.7 µM
Procedure, shortened: as §1

CRL-7250 [1] = experiment: Cytotoxic Profiling of Annotated Libraries Using Quantitative High-Throughput Screening (AID 1296008); details: Five cell lines viability, CellTiter-Glo ATP luminescence, 48-72 h; max response: active compounds read low; note: potency is the fitted concentration of half-maximal effect; for max response: % is set by controls: 0 for no effect and ±100 for the full control effect
Procedure, shortened: (§2)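 Compounds were pin-transferred onto cells and incubated 48 or 72 hr at 37 degree Celsius, 95% humidity. CellTiter-Glo was added, plates sat 10 min at room temperature, then ATP-coupled luminescence was imaged as the viability read-out.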

HEK293 = experiment: as above; details: Five cell lines viability, CellTiter-Glo ATP luminescence, 48-72 h; max response: active compounds read low
Procedure, shortened: as §2

HaCat [2] = experiment: as above; details: Five cell lines viability, CellTiter-Glo ATP luminescence, 48-72 h; max response: active compounds read low
Procedure, shortened: as §2

KB-3-1 = experiment: as above; details: Five cell lines viability, CellTiter-Glo ATP luminescence, 48-72 h; max response: active compounds read low
Procedure, shortened: as §2

NIH3T3 = experiment: as above; details: Five cell lines viability, CellTiter-Glo ATP luminescence, 48-72 h; max response: active compounds read low
Procedure, shortened: as §2

CRL-7250 [3] = experiment: qHTS assay to identify novel small-molecules to repurpose for Merkel cell carcinoma treatment (AID 1296009); details: MCC and control cell lines, CellTiter-Glo viability, 72 h; at 44.8 µM (top of the series) unless noted
Procedure, shortened: (§3)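 Luminescence from CellTiter-Glo, read 10 min after addition at room temperature, reported viability following a 72 hr, 37 degree celsius treatment with NPC or MIPE compounds in titration; values normalized to plate controls.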

HACAT [4] = experiment: as above; details: MCC and control cell lines, CellTiter-Glo viability, 72 h; at 44.8 µM (top of the series) unless noted
Procedure, shortened: as §3

HEK293T = experiment: as above; details: MCC and control cell lines, CellTiter-Glo viability, 72 h; at 44.8 µM (top of the series)
Procedure, shortened: as §3
Note: nearly all actives have a fitted effect of over 60% in size.

O=c1n(Cl)c(=O)n(Cl)c(=O)n1Cl
inactive: Potency (TAB165) | Potency (W2) | outcome (CRL-7250 [1]) | max response (HEK293) -82.7% | outcome (HaCat [2]) | max response (KB-3-1) 7.13% | max response (NIH3T3) 2.85% | outcome (CRL-7250 [3]) | outcome (HACAT [4])

COc1ccc2[nH]cc(CCN(C(C)C)C(C)C)c2c1
inactive: max response (CRL-7250 [1]) -1.26% | max response (HEK293) -7.74% | max response (HaCat [2]) 1.43% | max response (KB-3-1) -17% | max response (NIH3T3) 1.94%

CCOC(=O)c1ncn2c1CN(C)C(=O)c1c(I)cccc1-2
inactive: max response (CRL-7250 [1]) -19.8% | max response (HEK293) -11.8% | max response (HaCat [2]) -1.53% | max response (KB-3-1) 1.54% | max response (NIH3T3) -15.1%

CN(C)CCc1c[nH]c2cccc(O)c12
inactive: outcome (CRL-7250 [1]) | max response (HEK293) -13.6% | outcome (HaCat [2]) | max response (KB-3-1) -8.17% | max response (NIH3T3) 2.31% | outcome (CRL-7250 [3]) inactive [at 92 µM] | outcome (HACAT [4]) inactive [at 92 µM]

CCOC(=O)c1cncn1C(C)c1ccccc1 (stereo unspecified)
inactive: max response (CRL-7250 [1]) 3.39% | outcome (CRL-7250 [1]) | max response (HEK293) -6.12% | outcome (HEK293) | max response (HaCat [2]) -5.29% | outcome (HaCat [2]) | max response (KB-3-1) 0.49% and 0.484% | max response (NIH3T3) 1.83% and -0.636% | outcome (CRL-7250 [3]) | outcome (HACAT [4]) | outcome (HEK293T)

CNC(C)Cc1ccc2c(c1)OCO2 (stereo unspecified)
inactive: max response (CRL-7250 [1]) 4.98% | max response (HEK293) -3.37% | max response (HaCat [2]) -2.61% | max response (KB-3-1) -21.8% | max response (NIH3T3) 0.465%

CC1N=C(N)OC1c1ccccc1 (stereo unspecified)
inactive: max response (CRL-7250 [1]) -30.4% | max response (HEK293) -15.4% | outcome (HaCat [2]) | max response (KB-3-1) -3.1% | max response (NIH3T3) -2.85% | outcome (HACAT [4]) inactive [at 92 µM]

C[C@@H]1O[C@@H](O[C@@H]2C=C3CC[C@@H]4[C@H](CC[C@]5(C)[C@@H](c6ccc(=O)oc6)CC[C@]45O)[C@@]3(C)CC2)[C@H](O)[C@H](O)[C@H]1O
active: Potency (CRL-7250 [1]) 0.0133 µM | Potency (HEK293) 0.0335 µM | Potency (HaCat [2]) 0.0422 µM

CCCOC(=O)Cc1ccc(OCC(=O)N(CC)CC)c(OC)c1
inactive: max response (CRL-7250 [1]) -7.4% | max response (HEK293) -10.1% | max response (HaCat [2]) -1.71% | max response (KB-3-1) -8.87% | max response (NIH3T3) -20.5%

COc1cc(N)c(Cl)cc1C(=O)NC1CN2CCC1CC2 (stereo unspecified)
inactive: max response (CRL-7250 [1]) -0.63% | max response (HEK293) -0.75% | max response (HaCat [2]) -3.99% | max response (KB-3-1) 8.72% | outcome (NIH3T3)

COC(=O)C1=CCCN(C)C1
inactive: Potency (TAB165) | Potency (W2) | max response (CRL-7250 [1]) -3.77% | outcome (CRL-7250 [1]) | max response (HEK293) 2.76% and 4.85% | max response (HaCat [2]) -4.46% | outcome (HaCat [2]) | max response (KB-3-1) 6.89% and 12.1% | outcome (NIH3T3) | outcome (HACAT [4])

CCC(OC(C)=O)C(CC(C)NC)(c1ccccc1)c1ccccc1 (stereo unspecified)
inactive: max response (KB-3-1) -22.1%
active: Potency (CRL-7250 [1]) 43.7 µM | Potency (HEK293) 31 µM | Potency (HaCat [2]) 27.6 µM

C[N+]1(C)[C@@H]2CC[C@H]1CC(OC(=O)C(CO)c1ccccc1)C2 (stereo partly specified)
inactive: outcome (CRL-7250 [1]) | outcome (HEK293) | max response (HaCat [2]) -1.21% | max response (KB-3-1) -14.7% and 4.2% | max response (NIH3T3) -5.19% | outcome (CRL-7250 [3]) | outcome (HEK293T)

CCCC[N+]1(C)[C@@H]2CC(OC(=O)[C@H](CO)c3ccccc3)C[C@H]1[C@@H]1O[C@@H]12 (stereo partly specified)
inactive: max response (CRL-7250 [1]) -24.5% | outcome (CRL-7250 [1]) | outcome (HEK293) | max response (HaCat [2]) -9.09% | outcome (HaCat [2]) | max response (KB-3-1) 6.44% and 1.1% | max response (NIH3T3) 4.56% and 3.97% | outcome (CRL-7250 [3]) | outcome (HACAT [4]) | outcome (HEK293T)

C[C@@H]1CN(C2CCC(C#N)(c3ccc(F)cc3)CC2)CC[C@]1(C(=O)O)c1ccccc1 (stereo partly specified)
inactive: outcome (CRL-7250 [1]) | max response (HEK293) -6.67% | max response (HaCat [2]) 3.21% | max response (KB-3-1) -4.01% | outcome (NIH3T3) | outcome (CRL-7250 [3])

CN1C(=O)CN=C(c2ccccc2)c2cc([N+](=O)[O-])ccc21
inactive: Potency (TAB165) | Potency (W2) | outcome (CRL-7250 [1]) | max response (HEK293) -10% | outcome (HaCat [2]) | max response (KB-3-1) 9.64% | outcome (NIH3T3) | outcome (CRL-7250 [3]) | outcome (HACAT [4])

CC(C)C(Br)C(=O)NC(N)=O (stereo unspecified)
inactive: Potency (TAB165) | Potency (W2) | outcome (CRL-7250 [1]) | max response (HEK293) 2.09% | max response (HaCat [2]) -11.8% | max response (KB-3-1) -15.8% | max response (NIH3T3) -7.2% | outcome (CRL-7250 [3])

C[C@@H]1CC[C@H]2[C@@H](C)C(=O)O[C@@H]3O[C@@]4(C)CC[C@@H]1[C@]32OO4
active: Potency (HEK293) 2.37 µM
inactive: max response (CRL-7250 [1]) -4.21% | outcome (HaCat [2]) | max response (KB-3-1) -14.6% | max response (NIH3T3) -3.92% | outcome (HACAT [4])
